In publication PMC11062922 (Nature Chemical Biology, 2023):
Like-named read-outs stand apart in the source and are kept apart here.

What was measured:
Parameters in all cases: species or system human, MV4-11 + K-562 + COLO205 + SK-N-BE2 + OVCAR-8
CDK7 = conditions: read-out: apparent Kd; compound concentrations:100 nM and 1000 nM (sheet 'Samples'); n = 1
ERCC2 = conditions: read-out: apparent Kd; compound concentrations:100 nM and 1000 nM (sheet 'Samples'); n = 1
MAPK10 = conditions: read-out: apparent Kd, n = 1
MAPK14 = conditions: read-out: apparent Kd, n = 1
MAPK9 = conditions: read-out: apparent Kd, n = 1
MAPKAPK2 = conditions: read-out: apparent Kd, n = 1
NLK = conditions: read-out: apparent Kd, n = 1
PIP4K2C = conditions: read-out: apparent Kd; compound concentrations:100 nM and 1000 nM (sheet 'Samples'); n = 1
PRKAA2 = conditions: read-out: apparent Kd; compound concentrations:100 nM and 1000 nM (sheet 'Samples'); n = 1
TNK2 = conditions: read-out: apparent Kd; compound concentrations:100 nM and 1000 nM (sheet 'Samples'); n = 1
CDKL5 = conditions: read-out: apparent Kd, n = 1
PRKAG2 = conditions: read-out: apparent Kd; compound concentrations: 100 nM and 1000 nM (sheet 'Samples'), CATDS: 0.49360231247915698; n = 1
CDK6 = conditions: read-out: apparent Kd, n = 1
DJA1 = tested on: T1, DJA1; conditions: read-out: apparent Kd; compound concentrations:100 nM and 1000 nM (sheet 'Samples'); n = 1
T1 construct: gene DNAJA1

GARS = conditions: read-out: apparent Kd; compound concentrations:100 nM and 1000 nM (sheet 'Samples'); n = 1
GSK3A = conditions: read-out: apparent Kd; compound concentrations:100 nM and 1000 nM (sheet 'Samples'); n = 1
GSK3B = conditions: read-out: apparent Kd; compound concentrations:100 nM and 1000 nM (sheet 'Samples'); n = 1
MAP2K1 = conditions: read-out: apparent Kd; compound concentrations:100 nM and 1000 nM (sheet 'Samples'); n = 1
NNT = conditions: read-out: apparent Kd; compound concentrations:100 nM and 1000 nM (sheet 'Samples'); n = 1
NQO1 = conditions: read-out: apparent Kd; compound concentrations:100 nM and 1000 nM (sheet 'Samples'); n = 1
PIK3CA = conditions: read-out: apparent Kd; compound concentrations:100 nM and 1000 nM (sheet 'Samples'); n = 1
PIK3CD = conditions: read-out: apparent Kd; compound concentrations:100 nM and 1000 nM (sheet 'Samples'); n = 1
PRKCZ = conditions: read-out: apparent Kd; compound concentrations:100 nM and 1000 nM (sheet 'Samples'); n = 1
PRKD2 = conditions: read-out: apparent Kd; compound concentrations:100 nM and 1000 nM (sheet 'Samples'); n = 1
PSMC3 = conditions: read-out: apparent Kd; compound concentrations:100 nM and 1000 nM (sheet 'Samples'); n = 1
SMC4 = conditions: read-out: apparent Kd; compound concentrations:100 nM and 1000 nM (sheet 'Samples'); n = 1
CLK1 = conditions: read-out: apparent Kd; compound concentrations: 100 nM and 1000 nM (sheet 'Samples'), CATDS: 4.8485832065687497E-2; n = 1
CLK4 = conditions: read-out: apparent Kd; compound concentrations: 100 nM and 1000 nM (sheet 'Samples'), CATDS: 5.2281896734728002E-2; n = 1
CSNK1D = conditions: read-out: apparent Kd, n = 1
CSNK1E = conditions: read-out: apparent Kd, n = 1
EIF2AK1 = conditions: read-out: apparent Kd; compound concentrations: 100 nM and 1000 nM (sheet 'Samples'), CATDS: 4.8293070245640599E-2; n = 1
FER = conditions: read-out: apparent Kd; compound concentrations: 100 nM and 1000 nM (sheet 'Samples'), CATDS: 4.7949039435888803E-2; n = 1
GAK = conditions: read-out: apparent Kd, n = 1
IGF1R = conditions: read-out: apparent Kd; compound concentrations: 100 nM and 1000 nM (sheet 'Samples'), CATDS: 5.4863623433827502E-2; n = 1
INSR = conditions: read-out: apparent Kd; compound concentrations: 100 nM and 1000 nM (sheet 'Samples'), CATDS: 6.5997959622395005E-2; n = 1
MAPK8 = conditions: read-out: apparent Kd; compound concentrations: 100 nM and 1000 nM (sheet 'Samples'), CATDS: 0.131985587437009; n = 1
PTK2B = conditions: read-out: apparent Kd; compound concentrations: 100 nM and 1000 nM (sheet 'Samples'), CATDS: 8.3393690442652907E-2; n = 1
TNK1 = conditions: read-out: apparent Kd; compound concentrations: 100 nM and 1000 nM (sheet 'Samples'), CATDS: 0.131122015547642; n = 1
TTK = conditions: read-out: apparent Kd; compound concentrations: 100 nM and 1000 nM (sheet 'Samples'), CATDS: 6.1430797612991001E-2; n = 1
PIM2 = conditions: read-out: apparent Kd; compound concentrations: 100 nM and 1000 nM (sheet 'Samples'), CATDS: 0.49047797816886901; n = 1
HSP90B1 = conditions: read-out: apparent Kd; compound concentrations:100 nM and 1000 nM (sheet 'Samples'); n = 1
MAP2K2 = conditions: read-out: apparent Kd; compound concentrations:100 nM and 1000 nM (sheet 'Samples'); n = 1
CIT = conditions: read-out: apparent Kd, n = 1
CSNK1A1 = conditions: read-out: apparent Kd, n = 1
DDR1 = conditions: read-out: apparent Kd; compound concentrations: 100 nM and 1000 nM (sheet 'Samples'), CATDS: 7.6072029759196497E-2; n = 1
DDR2 = conditions: read-out: apparent Kd, n = 1
RIPK2 = conditions: read-out: apparent Kd, n = 1
COX5A = conditions: read-out: apparent Kd; compound concentrations:100 nM and 1000 nM (sheet 'Samples'); n = 1
MAPK11 = conditions: read-out: apparent Kd; compound concentrations:100 nM and 1000 nM (sheet 'Samples'); n = 1
PKN3 = conditions: read-out: apparent Kd; compound concentrations:100 nM and 1000 nM (sheet 'Samples'); n = 1
TGFBR1 = conditions: read-out: apparent Kd; compound concentrations:100 nM and 1000 nM (sheet 'Samples'); n = 1
MTHFD1 = conditions: read-out: apparent Kd; compound concentrations:100 nM and 1000 nM (sheet 'Samples'); n = 1
PLK1 = conditions: read-out: apparent Kd; compound concentrations: 100 nM and 1000 nM (sheet 'Samples'), CATDS: 0.37737970121019898; n = 1
[1] = compound concentrations:100 nM and 1000 nM (sheet 'Samples')

## Cl.Cn1c(=O)c(Oc2ccccc2)cc2cnc(NC3CCOCC3)nc21 [RO3304757-001]
CDK7
  potency estimated from few doses: 1.31 µM
ERCC2
  potency estimated from few doses: 1.5 µM
MAPK10; [1]
  potency estimated from few doses: 0.984 µM
MAPK14; compound concentrations: 100 nM and 1000 nM (sheet 'Samples'), CATDS: 0.27428845343206798
  potency estimated from few doses: 0.0689 µM
MAPK9; [1]
  potency estimated from few doses: 0.349 µM
MAPKAPK2; [1]
  potency estimated from few doses: 0.0647 µM
NLK; [1]
  potency estimated from few doses: 0.148 µM
PIP4K2C
  potency estimated from few doses: 0.896 µM
PRKAA2
  potency estimated from few doses: 1.77 µM
TNK2
  potency estimated from few doses: 1.16 µM

## COc1ccc(Nc2nccc(N3CCC(NC(=O)Nc4cc(C)ccc4C)C3)n2)cc1 (stereo not shown) [GSK1379741A]
CDKL5; compound concentrations: 100 nM and 1000 nM (sheet 'Samples'), CATDS: 0.50656570893737995
  potency estimated from few doses: 1.86 µM
PRKAG2
  potency estimated from few doses: 1.96 µM

## COc1cccc(C2=C(Nc3cccc(C(=O)O)c3)C(=O)NC2=O)c1 [SB-390770]
CDK6; [1]
  potency estimated from few doses: 2.18 µM
DJA1
  potency estimated from few doses: 0.842 µM
GARS
  potency estimated from few doses: 1.36 µM
GSK3A
  potency estimated from few doses: 0.83 µM
GSK3B
  potency estimated from few doses: 0.859 µM
MAP2K1
  potency estimated from few doses: 2.35 µM
NNT
  potency estimated from few doses: 1.12 µM
NQO1
  potency estimated from few doses: 2.21 µM
PIK3CA
  potency estimated from few doses: 0.226 µM
PIK3CD
  potency estimated from few doses: 0.13 µM
PRKCZ
  potency estimated from few doses: 1.58 µM
PRKD2
  potency estimated from few doses: 1.72 µM
PSMC3
  potency estimated from few doses: 0.907 µM
SMC4
  potency estimated from few doses: 0.986 µM

## CCCN1CCC(c2ccc(Nc3nc(Nc4cc(F)ccc4C(N)=O)c4cc[nH]c4n3)c(OC)c2)CC1 [GSK1326255A]
CLK1
  potency estimated from few doses: 1.21 µM
CLK4
  potency estimated from few doses: 0.912 µM
CSNK1D; compound concentrations: 100 nM and 1000 nM (sheet 'Samples'), CATDS: 4.52776824202724E-2
  potency estimated from few doses: 1.61 µM
CSNK1E; compound concentrations: 100 nM and 1000 nM (sheet 'Samples'), CATDS: 4.2697744465197598E-2
  potency estimated from few doses: 2.15 µM
EIF2AK1
  potency estimated from few doses: 1.23 µM
FER
  potency estimated from few doses: 1.26 µM
GAK; compound concentrations: 100 nM and 1000 nM (sheet 'Samples'), CATDS: 0.152402490696291
  potency estimated from few doses: 0.0825 µM
IGF1R
  potency estimated from few doses: 0.775 µM
INSR
  potency estimated from few doses: 0.449 µM
MAPK10; compound concentrations: 100 nM and 1000 nM (sheet 'Samples'), CATDS: 0.16896566157677501
  potency estimated from few doses: 0.0703 µM
MAPK8
  potency estimated from few doses: 0.104 µM
MAPK9; compound concentrations: 100 nM and 1000 nM (sheet 'Samples'), CATDS: 0.113022620554471
  potency estimated from few doses: 0.137 µM
PTK2B
  potency estimated from few doses: 0.253 µM
TNK1
  potency estimated from few doses: 0.106 µM
TTK
  potency estimated from few doses: 0.548 µM

## O=C(Nc1n[nH]c2cc(-c3ccccc3F)ccc12)C1CC1 [SB-733371]
CDK6; compound concentrations: 100 nM and 1000 nM (sheet 'Samples'), CATDS: 0.50989905801732505
  potency estimated from few doses: 1.67 µM
PIM2
  potency estimated from few doses: 1.8 µM

## CC(C(=O)NC1CCN(c2ccnc(Nc3ccc(F)cc3)n2)C1)c1ccc(Cl)cc1 (stereo not shown) [GSK1379713A]
CDK6; [1]
  potency estimated from few doses: 2.08 µM
HSP90B1
  potency estimated from few doses: 0.088 µM
MAP2K1
  potency estimated from few doses: 2.23 µM
MAP2K2
  potency estimated from few doses: 1.46 µM
NNT
  potency estimated from few doses: 1.4 µM
NQO1
  potency estimated from few doses: 1.65 µM

## Nc1nccc(-c2c(-c3ccc(F)cc3)ncn2C2CCN(CC(F)(F)F)CC2)n1 [SB-236560]
CIT; compound concentrations: 100 nM and 1000 nM (sheet 'Samples'), CATDS: 7.9772232901770906E-2
  potency estimated from few doses: 0.168 µM
CSNK1A1; compound concentrations: 100 nM and 1000 nM (sheet 'Samples'), CATDS: 5.74682899523659E-2
  potency estimated from few doses: 0.514 µM
CSNK1D; compound concentrations: 100 nM and 1000 nM (sheet 'Samples'), CATDS: 0.160108926806518
  potency estimated from few doses: 0.0413 µM
CSNK1E; compound concentrations: 100 nM and 1000 nM (sheet 'Samples'), CATDS: 0.10532594591196801
  potency estimated from few doses: 0.0877 µM
DDR1
  potency estimated from few doses: 0.191 µM
DDR2; compound concentrations: 100 nM and 1000 nM (sheet 'Samples'), CATDS: 5.6437798094111098E-2
  potency estimated from few doses: 0.559 µM
MAPK10; compound concentrations: 100 nM and 1000 nM (sheet 'Samples'), CATDS: 4.9775918057440499E-2
  potency estimated from few doses: 1.15 µM
MAPK14; compound concentrations: 100 nM and 1000 nM (sheet 'Samples'), CATDS: 0.14251472882722499
  potency estimated from few doses: 0.05 µM
MAPK9; compound concentrations: 100 nM and 1000 nM (sheet 'Samples'), CATDS: 6.3726988892981506E-2
  potency estimated from few doses: 0.338 µM
MAPKAPK2; compound concentrations: 100 nM and 1000 nM (sheet 'Samples'), CATDS: 0.17165135235048001
  potency estimated from few doses: 0.0371 µM
NLK; compound concentrations: 100 nM and 1000 nM (sheet 'Samples'), CATDS: 9.0409575218607804E-2
  potency estimated from few doses: 0.123 µM
RIPK2; compound concentrations: 100 nM and 1000 nM (sheet 'Samples'), CATDS: 0.128634977422559
  potency estimated from few doses: 0.0598 µM

## CN1CCC(n2cnc(-c3ccc(F)cc3)c2-c2ccnc(N)n2)CC1 [SB-220455]
CIT; [1]
  potency estimated from few doses: 0.23 µM
COX5A
  potency estimated from few doses: 0.656 µM
CSNK1A1; [1]
  potency estimated from few doses: 0.0247 µM
CSNK1D; [1]
  potency estimated from few doses: 0.00226 µM
CSNK1E; [1]
  potency estimated from few doses: 0.00587 µM
DDR2; [1]
  potency estimated from few doses: 0.578 µM
GAK; [1]
  potency estimated from few doses: 1.35 µM
MAP2K2
  potency estimated from few doses: 0.185 µM
MAPK10; [1]
  potency estimated from few doses: 0.784 µM
MAPK11
  potency estimated from few doses: 1.13 µM
MAPK14; [1]
  potency estimated from few doses: 0.022 µM
MAPK9; [1]
  potency estimated from few doses: 0.45 µM
MAPKAPK2; [1]
  potency estimated from few doses: 0.00388 µM
NLK; [1]
  potency estimated from few doses: 0.0815 µM
NNT
  potency estimated from few doses: 1.29 µM
PIP4K2C
  potency estimated from few doses: 2.31 µM
PKN3
  potency estimated from few doses: 1.52 µM
PRKD2
  potency estimated from few doses: 1.58 µM
PSMC3
  potency estimated from few doses: 1.92 µM
RIPK2; [1]
  potency estimated from few doses: 0.246 µM
TGFBR1
  potency estimated from few doses: 2.02 µM

## COc1cc2ncn(-c3cc(OCc4ccccc4C(F)(F)F)c(C(N)=O)s3)c2cc1OC [GW843682X]
CDKL5; [1]
  potency estimated from few doses: 2.33 µM
MTHFD1
  potency estimated from few doses: 1.71 µM
PLK1
  potency estimated from few doses: 1.4 µM
